According to PubChem BioAssay AID686971 (National Center for Advancing Translational Sciences (NCATS), 2013):
The whole screen tested about 360,000 compounds, of which about 7,500 (2.1%) were called active. About 8% were inconclusive and are not listed. The call rests on the fitted dose curve; in most records, active means well fitted cell-killing curve with a large enough effect; inconclusive means small, poorly fitted or top-dose-only effect, or effect the other way, or another doubt; inactive means no such curve, though single readings can be large or run the other way. The entries come from a sample that favours actives as a whole. Entries that show only a call come without a potency.

assay: qHTS for induction of synthetic lethality in tumor cells producing 2HG: qHTS for the HT-1080-IDH1KD cell line; settings: HT-1080 IDH1 knockdown viability, ATP luminescence, 48 h; series mostly up to 46.1 µM
Method in brief: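 CellTiter-Glo luminescence after 48 h compound exposure at 37 degrees C of IDH1-knockdown HT-1080 cells in 5% FBS RPMI. %Activity scaled between DMSO wells and cell-free media wells, with curves fitted and assigned curve classes.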
Potency means the concentration at half of the fitted maximal effect.

SMILES	Potency
Cc1ccccc1S(=O)(=O)NC(=O)C1(C)CCN1C(=O)C1(c2ccc(Cl)cc2)CC1 (stereo unspecified)	inactive
CC1=NNC(=O)C1CCC(=O)N/N=C(\C)c1ccc(Cl)cc1 (stereo unspecified)	inactive
CNc1cnc(-c2cc(OC)c(OC)c(OC)c2)cn1	inactive
CCCOC(=O)c1[nH]c2c(c1C)C(=O)CC(c1cccs1)C2 (stereo unspecified)	0.651 µM (active)
COc1ccc(C(CNC(=O)c2ccc(OCc3cscn3)cc2)N2CCCC2)cc1 (stereo unspecified)	inactive
Cc1c(C(=O)N/N=C/c2ccccc2)[nH]c2c([N+](=O)[O-])cccc12	0.517 µM (active)
O=C(NCCc1cccc(F)c1)C1CC(O)CN1C(=O)Nc1ccccc1 (stereo unspecified)	inactive
CN1OC[C@@H]2CN(C(=O)c3cccnc3)[C@H](c3ccc(N4CCCCC4)cc3)C[C@@H]21	inactive
NC(=O)c1ccccc1N(Cc1ccccc1)S(=O)(=O)c1ccccc1	inactive
Cc1c(C(=O)Nc2ccccn2)oc2ccc(Br)cc12	inactive
Cc1cccc2cc3c(N)c(C(=O)N4CCCc5ccccc54)sc3nc12	2.31 µM (active)
COc1cccc(C(=O)Nc2nnc(S(=O)(=O)N3CCCCC3)s2)c1	inactive
C[C@H](CO)N1C[C@H](C)[C@@H](CN(C)C(=O)c2cnccn2)Oc2ncc(Br)cc2C1=O	inactive
O=[N+]([O-])c1cccc(C=NN=Cc2ccccc2O)c1	inactive
CCCCNC(=O)C[C@@H]1C[C@@]2(C(=O)OC)CC(C)(C)CC=C2N(Cc2ccco2)C1=O	inactive
COc1ccc(CN2CCC(n3nccc3NC(=O)CCCc3ccccc3)CC2)cc1C	18.4 µM (active)
COc1cc(/C=N\NC(=O)C2C(=O)NCC2c2ccccc2)cc(OC)c1O (stereo unspecified)	inactive
COC(=O)[C@@]1(Cc2ccc(F)cc2)[C@H]2c3cc(C(=O)N4CCCC4)n(Cc4ccc(OC(F)(F)F)cc4)c3C[C@H]2CN1C(=O)c1ccccc1	23.1 µM (active)
c1ccc(C(c2ccccc2)N2CCN(Cc3nnnn3C3CCCCC3)CC2)cc1	inactive
COC(=O)C1C(=O)c2c([nH]c(C(=O)OCCSC)c2C)CC1C (stereo unspecified)	inactive
COc1ccccc1N1CCN(C(=O)c2c(-c3c(Cl)cccc3Cl)noc2C)CC1	inactive

SMILES	Potency
Cc1ccc(C)c(NC(=S)NNC(=O)c2csc(C)c2)c1	inactive
O=C(/C(=C/c1cccc(Cl)c1)c1nc2ccccc2[nH]1)c1ccccc1	3.26 µM (active)
O=C(COC(=O)c1ccccc1O)NCc1ccco1	inactive
COc1ccccc1-n1nnnc1S(=O)(=O)Cc1ccc(Cl)cc1	16.4 µM (active)
O=C(NCCO)c1cccc(-c2cccc3nccn23)c1	inactive
C=CCC[C@H](CCCCC)OC(=O)/C=C/[C@H](O)[C@@H](O)C[C@@H](O)CC=C	inactive
Cc1oc2c(c1C(=O)N1CCOCC1)C(=O)c1ccccc1C2=O	9.2 µM (active)
COc1cccc(CNC(=O)Cc2csc(Nc3nc(=S)[nH]c4ccccc34)n2)c1	inactive
CC(=O)Nc1ccc(C=CC(=O)c2ccc([N+](=O)[O-])cc2)cc1	inactive
CCOC(=O)N(C)c1c(CC)nc2c(OCc3ccccc3C(=O)OC)cccn12	inactive
O=C(Nc1ccc(OC(F)(F)F)cc1)c1ccc2c(c1)no[n+]2[O-]	11.6 µM (active)
CC1(C(=O)NS(=O)(=O)c2ccccc2)CCN1C(=O)c1ccccc1 (stereo unspecified)	inactive
COc1ccc(CNS(=O)(=O)c2cc(-c3cc(C)no3)ccc2C(C)C)cc1	3.66 µM (active)
Cc1ccccc1Nc1nc(-c2cccnc2)cs1	inactive
CC(C)c1cc(C(=O)N(C)C2CCCN(Cc3ccccc3F)C2)n(C)n1 (stereo unspecified)	inactive
O=C(NC1CCCC1)C1c2ccccc2OCC(=O)N1CC(F)(F)F (stereo unspecified)	inactive
O=C(Nc1ccc2nc3n(c(=O)c2c1)CCCC3)c1ccc(Cl)nc1	inactive
C=C1C=C(C)n2ncc(C(=O)Nc3ccccc3O)c2N1	inactive
CS(=O)(=O)N(CC(O)Cn1c2ccccc2c2ccccc21)c1cccc2ccccc12 (stereo unspecified)	20.6 µM (active)
CCn1cc(CN2CCC(n3nccc3NC(=O)CCCc3ccccc3)CC2)c(C)n1	inactive
Cn1ncc([N+](=O)[O-])c1C(=O)Nc1cc(Cl)ccc1Cl	inactive

SMILES	Potency
Cc1cn([C@H]2C[C@H](O)[C@@H](CNC(=O)[C@H](N)Cc3cccnc3)O2)c(=O)[nH]c1=O	inactive
COc1ccc(/C(N)=N/OC(=O)Cc2ccccc2)cc1	inactive
Cc1cc(=O)oc2cc(OCCC[n+]3ccccc3)ccc12	inactive
CCN(CC)CCn1c(/N=C/c2cc(Br)ccc2O)nc2ccccc21	inactive
COc1cc(/C=C/C(=O)N2c3ccccc3Sc3ccc(C(F)(F)F)cc32)cc(OC)c1OC	inactive
O=C1CCCC2=C1C(c1ccccc1)n1c(s/c(=C/c3cccc(F)c3)c1=O)=N2 (stereo unspecified)	inactive
CC(=O)NC1=NN(C(C)=O)C(C)(c2ccc(C)cc2)S1 (stereo unspecified)	inactive
COc1ccc(S(=O)(=O)NC(=O)C2(C)CCN2C(=O)c2ccccc2CCc2ccccc2)cc1 (stereo unspecified)	inactive
C[C@@H]1CN([C@H](C)CO)S(=O)(=O)c2ccc(C#CC3CCCCC3)cc2O[C@H]1CN(C)C(=O)Cc1ccncc1	inactive
Cc1cc(C(=O)N/N=C/c2cc([N+](=O)[O-])cc(C)c2O)n[nH]1	16.4 µM (active)
CC(C)(C)c1ccc(S(=O)(=O)NC(=O)C2(C)CCN2C(=O)CC2CC2)cc1 (stereo unspecified)	inactive
O=C(NCCCN1CCOCC1)c1cn(-c2ccccc2)nc1-c1ccc(F)cc1	inactive
CC(=O)Nc1ccc(Nc2cc(C)nc(Nc3ccc(NC(C)=O)cc3)n2)cc1	inactive
Cc1ccc(NC(=O)c2cccs2)cc1S(=O)(=O)N(C)C	inactive
COc1ccc(-c2nn(-c3ccccc3)cc2C(=O)Nc2nccs2)cc1OC	inactive
COc1ccc(C)c(Cn2c(-c3nonc3N)nc3ccccc32)c1	5.17 µM (active)
O=C(NCCOc1ccccc1Cl)C(=O)Nc1ccccc1	inactive
COCCNc1ncnc2c1ncn2[C@H]1CN(Cc2ccc(OC)cc2)C[C@@H](CO)O1	inactive
COc1ccc(-c2cc(C)nc3nc(N)nn23)cc1	inactive
